“And” between values parts separate entries of the source, which are not always exact repeats. Equal values may be shown once. Inconclusive results are not listed. The source holds several records for some structures; these can differ, active in one and inactive in another. The source made the active and inactive calls. Rule for the calls, unless noted: active = hit-call score of the fitted dose curve at least 0.9, where 1 is the maximum; inconclusive = response in the unintended direction; inactive = score below 0.9.
Experiments:
[1] = target: guinea pig Sigma Receptor, Non-selective Binding, SIGMAR1 (gene 100135589) (UniProt Q60492); test: NVS_OR_gSIGMA_NonSelective: NovaScreen (NVS) Nuclear Receptor Binding Assay for guinea pig Sigma Receptor, Non-selective Binding (AID 2283367)
guinea pig Sigma Receptor, Non-selective Binding, SIGMAR1 (gene 100135589), sequence (Q60492 whole entry, looked up): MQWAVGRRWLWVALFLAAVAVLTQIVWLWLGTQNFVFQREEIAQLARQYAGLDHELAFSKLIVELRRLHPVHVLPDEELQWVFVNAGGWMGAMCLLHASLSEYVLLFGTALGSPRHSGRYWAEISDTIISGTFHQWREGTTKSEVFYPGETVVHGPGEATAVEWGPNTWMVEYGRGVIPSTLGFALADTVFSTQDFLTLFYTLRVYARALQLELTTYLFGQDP
Outline: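 gp brain membr., radioligand displacement, 1 h, filtration + scint. counting; DMSO = baseline; 25 uM x2 primary, conc.-response confirm.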

[2] = target: human Adenosine Transporter (Adot), SLC29A1 (gene 2030) (UniProt Q99808); test: NVS_TR_hAdoT: NovaScreen (NVS) Transporter Assay for human Adenosine Transporter (Adot) (AID 2283368)
Outline: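 U937-derived membranes, cell-free radioligand binding, filter scintillation 1 h after dosing. 25 uM duplicate screen; hits (e.g. 30% inhibition) run in concentration-response up to 50 uM; loss of signal versus DMSO.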

[3] = tested on: guinea pig Dopamine Transporter (DAT), gene 100714898; test: NVS_TR_gDAT: NovaScreen (NVS) Transporter Assay for guinea pig Dopamine Transporter (DAT) (AID 2283369);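 note: active compounds lower bound radioligand signal relative to DMSO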
Outline: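 Guinea pig striatal membranes, cell-free radioligand binding with filter-based scintillation counting, read 2 h after dosing. Loss of signal versus DMSO baseline; single-concentration primary (25 uM) then concentration-response up to 50 uM.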

[4] = target: Peroxisome proliferator-activated receptor gamma (Homo sapiens) (UniProt P37231); test: NVS_NR_hPPARg: NovaScreen (NVS) Nuclear Receptor Binding Assay for human Peroxisome Proliferator-activated Receptor gamma (PPARg) (AID 2283370)
Peroxisome proliferator-activated receptor gamma (Homo sapiens), sequence (P37231 whole entry, looked up, the tested form may be a part): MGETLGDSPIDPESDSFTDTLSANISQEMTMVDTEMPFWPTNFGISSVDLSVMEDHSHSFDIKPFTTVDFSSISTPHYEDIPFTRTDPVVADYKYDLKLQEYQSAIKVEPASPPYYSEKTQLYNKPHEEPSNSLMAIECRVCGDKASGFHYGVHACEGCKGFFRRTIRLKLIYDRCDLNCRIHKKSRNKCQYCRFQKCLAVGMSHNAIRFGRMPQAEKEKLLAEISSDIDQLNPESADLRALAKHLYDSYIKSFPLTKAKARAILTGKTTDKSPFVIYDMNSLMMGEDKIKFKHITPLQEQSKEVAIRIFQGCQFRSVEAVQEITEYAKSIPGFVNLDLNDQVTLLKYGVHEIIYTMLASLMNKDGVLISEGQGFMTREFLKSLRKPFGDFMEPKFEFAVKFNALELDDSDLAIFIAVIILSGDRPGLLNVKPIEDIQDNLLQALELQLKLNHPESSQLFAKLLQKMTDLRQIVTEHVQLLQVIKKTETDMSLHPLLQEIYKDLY
Outline: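 Cell-free fluorescence polarization binding to human PPARg protein, read 2 h after dosing. Primary screen in duplicate at 25 uM, actives followed in concentration series; loss of signal relative to DMSO scored.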

[5] = target: human Dopamine Transporter (DAT), SLC6A3 (gene 6531) (UniProt Q01959); test: NVS_TR_hDAT: NovaScreen (NVS) Transporter Assay for human Dopamine Transporter (DAT) (AID 2283374);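 note: activity means loss of bound radioligand signal relative to DMSO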
Outline: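 Test chemicals were first screened in duplicate at 25 uM, with actives retested as concentration series. Displacement of a specific radioligand from cell-free human dopamine transporter was measured after 1 h by filtration and scintillation counting.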

[6] = target: human Norepinephrine Transporter (NET), SLC6A2 (gene 6530) (UniProt P23975); test: NVS_TR_hNET: NovaScreen (NVS) Transporter Assay for human Norepinephrine Transporter (NET) (AID 2283377);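 note: cell-free membrane protein extracted from CHO cells expressing human NET; displacement of radioligand from human NET seen as loss of scintillation signal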
human Norepinephrine Transporter (NET), SLC6A2 (gene 6530), sequence (P23975 whole entry, looked up): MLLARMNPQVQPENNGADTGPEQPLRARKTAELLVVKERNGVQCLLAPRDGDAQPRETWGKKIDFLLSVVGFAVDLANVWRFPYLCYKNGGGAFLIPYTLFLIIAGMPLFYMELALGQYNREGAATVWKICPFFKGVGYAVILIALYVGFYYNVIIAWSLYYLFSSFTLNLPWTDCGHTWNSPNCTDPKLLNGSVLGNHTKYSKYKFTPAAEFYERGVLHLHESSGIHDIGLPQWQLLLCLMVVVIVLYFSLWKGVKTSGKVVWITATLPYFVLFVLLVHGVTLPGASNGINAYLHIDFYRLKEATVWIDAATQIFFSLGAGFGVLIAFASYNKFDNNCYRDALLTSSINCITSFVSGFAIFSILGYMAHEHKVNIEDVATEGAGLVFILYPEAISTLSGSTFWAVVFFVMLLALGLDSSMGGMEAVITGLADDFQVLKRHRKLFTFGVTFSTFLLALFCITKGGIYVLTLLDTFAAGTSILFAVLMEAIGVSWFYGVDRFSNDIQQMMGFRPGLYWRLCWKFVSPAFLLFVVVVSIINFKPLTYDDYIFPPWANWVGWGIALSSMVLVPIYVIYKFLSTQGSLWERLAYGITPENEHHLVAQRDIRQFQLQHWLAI
Outline: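 Scintillation counts of filter-retained radioligand served as the readout, taken 1 h post-dosing in a cell-free CHO-derived system. Test chemicals ran first at 25 uM in duplicate; confirmed hits were retested across concentrations.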

[7] = target: Agonist Androgen Response Element (ARE), AR (gene 367) (UniProt P10275); test: OT_AR_ARELUC_AG_1440: Odyssey Thera (OT) 24-hour CHO-K1 Luciferase Assay for Agonist Androgen Response Element (ARE) (AID 2283379)
Agonist Androgen Response Element (ARE), AR (gene 367), sequence (P10275 whole entry, looked up): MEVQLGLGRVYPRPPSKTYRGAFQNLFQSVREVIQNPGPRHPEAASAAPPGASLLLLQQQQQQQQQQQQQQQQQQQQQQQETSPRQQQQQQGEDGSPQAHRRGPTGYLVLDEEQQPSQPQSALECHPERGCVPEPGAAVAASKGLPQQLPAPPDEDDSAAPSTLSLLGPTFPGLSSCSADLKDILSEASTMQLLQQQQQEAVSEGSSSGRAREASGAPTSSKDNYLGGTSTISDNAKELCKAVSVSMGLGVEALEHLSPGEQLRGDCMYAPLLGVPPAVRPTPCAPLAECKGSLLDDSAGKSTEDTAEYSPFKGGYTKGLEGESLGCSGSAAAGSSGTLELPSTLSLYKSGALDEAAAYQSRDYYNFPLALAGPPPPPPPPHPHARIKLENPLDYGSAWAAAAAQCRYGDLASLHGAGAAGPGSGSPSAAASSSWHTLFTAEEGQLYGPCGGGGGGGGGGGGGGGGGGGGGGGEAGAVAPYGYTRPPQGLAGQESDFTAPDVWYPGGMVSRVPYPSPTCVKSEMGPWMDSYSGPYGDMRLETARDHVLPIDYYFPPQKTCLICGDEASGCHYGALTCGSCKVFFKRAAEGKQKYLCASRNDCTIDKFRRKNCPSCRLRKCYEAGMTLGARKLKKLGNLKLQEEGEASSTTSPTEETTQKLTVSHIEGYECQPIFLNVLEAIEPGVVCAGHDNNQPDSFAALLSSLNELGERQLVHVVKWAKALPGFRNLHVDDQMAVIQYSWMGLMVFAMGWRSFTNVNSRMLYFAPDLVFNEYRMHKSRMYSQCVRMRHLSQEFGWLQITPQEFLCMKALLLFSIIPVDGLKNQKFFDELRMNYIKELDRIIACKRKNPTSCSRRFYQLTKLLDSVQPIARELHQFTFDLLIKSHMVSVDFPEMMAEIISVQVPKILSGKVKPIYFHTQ
Outline: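 Agonist mode, 24 h exposure in CHO-K1 ARE-luciferase cells; values reflect luminescence induction over vehicle.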

[8] = target: Bile acid receptor (Homo sapiens) (UniProt Q96RI1); test: OT_FXR_FXRSRC1_0480: Odyssey Thera (OT) 8-hour HEK293T Protein-Complementation Assay for Farnesoid X receptor/SRC-1 Co-activator (AID 2283383)
Bile acid receptor (Homo sapiens), sequence (Q96RI1 whole entry, looked up, the tested form may be a part): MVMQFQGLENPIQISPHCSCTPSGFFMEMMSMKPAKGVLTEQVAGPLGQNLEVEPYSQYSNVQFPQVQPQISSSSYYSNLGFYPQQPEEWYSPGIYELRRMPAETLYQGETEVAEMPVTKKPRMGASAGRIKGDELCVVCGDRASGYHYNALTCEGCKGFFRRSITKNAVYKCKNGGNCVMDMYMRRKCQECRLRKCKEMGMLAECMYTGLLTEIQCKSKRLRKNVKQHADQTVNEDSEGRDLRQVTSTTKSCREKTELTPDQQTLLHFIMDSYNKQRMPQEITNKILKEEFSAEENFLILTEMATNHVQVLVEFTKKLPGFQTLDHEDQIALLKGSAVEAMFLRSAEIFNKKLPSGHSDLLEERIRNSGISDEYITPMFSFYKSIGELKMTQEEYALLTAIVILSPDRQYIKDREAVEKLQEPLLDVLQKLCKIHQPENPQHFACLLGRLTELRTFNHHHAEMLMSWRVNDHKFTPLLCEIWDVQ
Outline: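 HEK293T cells expressing FXR and SRC-1 fused to reporter fragments were dosed with compound for 8 h; fluorescence from the reconstituted reporter marked co-activator recruitment. Gain of signal was fitted against the DMSO baseline.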

[9] = target: Bile acid receptor (Homo sapiens) (UniProt Q96RI1); test: OT_FXR_FXRSRC1_1440: Odyssey Thera (OT) 24-hour HEK293T Protein-Complementation Assay for Farnesoid X receptor/SRC-1 Co-activator (AID 2283384)
Outline: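 HEK293T cells were dosed with compound and read 24 h later by fluorescence intensity from protein-fragment complementation reporting FXR/SRC-1 co-activator interaction. Gain of signal was fitted relative to DMSO negative control as baseline.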

[10] = target: Retinoic acid receptor RXR-alpha (Homo sapiens) (UniProt P19793); test: OT_NURR1_NURR1RXRa_1440: Odyssey Thera (OT) 24-hour HEK293T Protein Complementation Assay for Nurr1/retinoid X receptor (RXR) (AID 2283386)
Retinoic acid receptor RXR-alpha (Homo sapiens), sequence (P19793 whole entry, looked up, the tested form may be a part): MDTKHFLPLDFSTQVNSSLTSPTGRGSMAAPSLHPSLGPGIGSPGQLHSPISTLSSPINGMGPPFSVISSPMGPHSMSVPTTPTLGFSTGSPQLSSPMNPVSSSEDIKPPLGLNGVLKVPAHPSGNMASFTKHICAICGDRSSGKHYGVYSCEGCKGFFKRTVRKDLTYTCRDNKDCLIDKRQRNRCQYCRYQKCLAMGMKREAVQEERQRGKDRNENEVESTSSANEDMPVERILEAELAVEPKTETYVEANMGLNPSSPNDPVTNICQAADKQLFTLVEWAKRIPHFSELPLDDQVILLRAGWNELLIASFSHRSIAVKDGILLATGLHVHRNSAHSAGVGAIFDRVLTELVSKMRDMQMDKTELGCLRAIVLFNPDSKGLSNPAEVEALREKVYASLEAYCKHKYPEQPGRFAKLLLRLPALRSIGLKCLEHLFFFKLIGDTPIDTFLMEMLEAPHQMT
Outline: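 HEK293T cells were dosed with compound and read 24 h later by fluorescence intensity in a protein-fragment complementation format, where Nurr1–RXRα interaction reconstitutes a split reporter. Activity was fitted as gain of signal relative to DMSO baseline.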

[11] = target: Peroxisome proliferator-activated receptor gamma (Homo sapiens) (UniProt P37231); test: OT_PPARg_PPARgSRC1_0480: Odyssey Thera (OT) 8-hour Protein-Complementation Assay for Peroxisome Proliferator-activated Receptor Gamma / SRC-1 Co-activator (AID 2283387)
Outline: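 HEK293T transiently transfected with PPARg and SRC-1 fused to Venus YFP fragments, compounds 8 h at 37C. Fixed, Draq5-stained cells imaged; nuclear/cytoplasmic 488 nm fluorescence ratio over at least 350 cells per image; gain fitted versus DMSO.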

[12] = target: Peroxisome proliferator-activated receptor gamma (Homo sapiens) (UniProt P37231); test: OT_PPARg_PPARgSRC1_1440: Odyssey Thera (OT) 24-hour Protein-Complementation Assay for Peroxisome Proliferator-activated Receptor Gamma/ SRC-1 Co-activator (AID 2283388)
Outline: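 HEK293T transiently transfected with PPARg/SRC-1 split-Venus YFP fusions 48 h before dosing, then treated 24 h at 37C. Fixed cells imaged; nuclear/cytoplasmic 488 nm fluorescence ratio, gain of signal versus DMSO.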

[13] = target: mouse Estrogen Receptor alpha (Era), Esr1 (gene 13982) (UniProt P19785); test: NVS_NR_mERa: NovaScreen (NVS) Nuclear Receptor Binding Assay for mouse Estrogen Receptor alpha (Era) (AID 2283378);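 note: hit means loss of bound radioligand signal relative to DMSO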
mouse Estrogen Receptor alpha (Era), Esr1 (gene 13982), sequence (P19785 whole entry, looked up): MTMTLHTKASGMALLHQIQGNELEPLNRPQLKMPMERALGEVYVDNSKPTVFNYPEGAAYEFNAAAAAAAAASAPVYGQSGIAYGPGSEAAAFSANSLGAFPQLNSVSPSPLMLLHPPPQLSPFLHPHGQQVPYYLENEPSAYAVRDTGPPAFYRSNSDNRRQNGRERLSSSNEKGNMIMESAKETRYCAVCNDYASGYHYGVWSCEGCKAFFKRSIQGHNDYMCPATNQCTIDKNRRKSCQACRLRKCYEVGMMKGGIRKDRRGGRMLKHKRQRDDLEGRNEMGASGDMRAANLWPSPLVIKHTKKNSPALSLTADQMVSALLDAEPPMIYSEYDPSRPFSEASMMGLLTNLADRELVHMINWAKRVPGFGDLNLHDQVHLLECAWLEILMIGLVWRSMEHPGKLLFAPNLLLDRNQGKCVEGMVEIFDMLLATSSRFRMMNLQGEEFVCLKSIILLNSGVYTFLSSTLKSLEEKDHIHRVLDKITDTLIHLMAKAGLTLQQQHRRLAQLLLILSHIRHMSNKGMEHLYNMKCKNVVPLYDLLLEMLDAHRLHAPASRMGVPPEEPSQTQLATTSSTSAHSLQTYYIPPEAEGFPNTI
Outline: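 Cell-free radioligand competitive displacement binding, read by filter-based scintillation counting 18 h after dosing. Primary screen run in duplicate at 25 uM, actives retested in concentration series; loss of signal versus DMSO.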

[14] = target: Retinoic acid receptor RXR-alpha (Homo sapiens) (UniProt P19793); test: OT_NURR1_NURR1RXRa_0480: Odyssey Thera (OT) 8-hour HEK293T Protein Complementation Assay for Nurr1/retinoid X receptor (RXR) (AID 2283385)
Outline: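 HEK293T cells expressing Nurr1 and RXRα fused to reporter fragments were dosed with compound for 8 hours. Complex formation was read as fluorescence intensity and analysed as gain of signal against DMSO as baseline.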

[15] = target: Estrogen receptor (Homo sapiens) (UniProt P03372); test: OT_ERa_GFPERaERE_0480: Odyssey Thera (OT) 8-hour HeLa Transcription Induction Assay for Estrogen Receptor (AID 2283381; active = hit-call score of the fitted dose curve at least 0.9, where 1 is the maximum; inactive = score below 0.9)
Estrogen receptor (Homo sapiens), sequence (P03372 whole entry, looked up): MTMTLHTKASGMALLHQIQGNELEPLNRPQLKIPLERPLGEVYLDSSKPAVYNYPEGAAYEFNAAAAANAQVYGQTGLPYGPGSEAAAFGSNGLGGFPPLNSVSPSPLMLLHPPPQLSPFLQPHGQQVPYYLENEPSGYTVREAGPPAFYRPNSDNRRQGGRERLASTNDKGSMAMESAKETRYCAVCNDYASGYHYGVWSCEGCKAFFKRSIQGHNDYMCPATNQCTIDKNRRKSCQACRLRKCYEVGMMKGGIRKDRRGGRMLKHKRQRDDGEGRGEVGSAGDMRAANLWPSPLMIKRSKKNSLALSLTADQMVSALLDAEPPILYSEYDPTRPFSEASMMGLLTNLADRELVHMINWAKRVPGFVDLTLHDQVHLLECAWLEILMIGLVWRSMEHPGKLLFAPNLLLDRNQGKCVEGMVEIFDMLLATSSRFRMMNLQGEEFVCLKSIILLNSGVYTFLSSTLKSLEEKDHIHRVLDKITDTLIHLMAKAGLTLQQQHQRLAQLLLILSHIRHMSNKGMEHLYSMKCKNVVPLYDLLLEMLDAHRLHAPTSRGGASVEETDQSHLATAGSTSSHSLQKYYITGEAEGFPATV
Outline: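 HeLa cells dosed with compound and imaged by fluorescence microscopy at 8 h; GFP induction from an ERE reporter quantified by high-content image analysis and fitted as gain of signal against DMSO baseline.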

[16] = target: Estrogen receptor (Homo sapiens) (UniProt P03372); test: OT_ERa_GFPERaERE_0120: Odyssey Thera (OT) 2-hour HeLa Transcription Induction Assay for Estrogen Receptor (AID 2283382)
Outline: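 HeLa cells were dosed with test chemical and read 2 hours later for GFP-ERα/ERE-linked fluorescent protein induction by fluorescence microscopy. Gain-of-signal was fitted relative to DMSO baseline, quantified by high content image analysis.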

[17] = target: Estrogen receptor beta (Homo sapiens) (UniProt Q92731); test: OT_ER_ERbERb_1440: Odyssey Thera (OT) 24-hour HEK293T Protein-Complementation Assay for Estrogen Receptor-beta/-beta Homodimer (AID 2283380);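 note: fluorescence gain from ER beta LBD homodimer complementation read by laser scanning cytometry; scored as signal increase over DMSO baseline for both agonists and antagonists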
Estrogen receptor beta (Homo sapiens), sequence (Q92731 whole entry, looked up, the tested form may be a part): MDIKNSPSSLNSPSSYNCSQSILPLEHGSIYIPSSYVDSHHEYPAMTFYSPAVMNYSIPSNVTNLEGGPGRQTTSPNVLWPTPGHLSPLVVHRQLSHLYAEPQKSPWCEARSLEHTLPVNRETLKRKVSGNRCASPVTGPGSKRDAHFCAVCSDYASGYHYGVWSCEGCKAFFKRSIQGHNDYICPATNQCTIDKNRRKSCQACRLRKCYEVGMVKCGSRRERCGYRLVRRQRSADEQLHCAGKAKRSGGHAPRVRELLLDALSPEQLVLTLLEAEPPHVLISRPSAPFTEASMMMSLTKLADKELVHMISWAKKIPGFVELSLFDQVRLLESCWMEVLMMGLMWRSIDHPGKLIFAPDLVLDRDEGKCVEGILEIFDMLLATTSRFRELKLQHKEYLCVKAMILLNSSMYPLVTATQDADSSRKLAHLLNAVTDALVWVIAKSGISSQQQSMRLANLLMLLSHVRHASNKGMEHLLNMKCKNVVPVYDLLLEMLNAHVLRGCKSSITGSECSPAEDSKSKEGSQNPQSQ
Outline: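 Fluorescence increase, nuclear for agonists or whole-cell for antagonists, relative to DMSO vehicle, quantified by laser scanning cytometer after fixation and Draq5 staining. Readout from 24 h treatment of HEK293T cells carrying complementation-paired ER beta LBD (aa 310-547).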

Measured: AC50

CCC(=C(c1ccc(O)cc1)c1ccc(OCCN(C)C)cc1)c1ccccc1
inactive: [2] | [4] | [7] | [8] | [9] | [10] | [11] | [12]
active: [1] 0.598 µM | [3] 3.77 µM | [5] 1.48 µM | [6] 4.24 µM | [8] 7.35 µM and 7.42 µM and 7.26 µM | [9] 7.46 µM and 7.54 µM and 7.53 µM

O=c1c(-c2ccc(O)cc2)coc2cc(O)ccc12
inactive: [4] | [7] | [8] | [14] | [11] | [12]
active: [13] 421 nM [middle of 4 runs] | [8] 36.7 µM and 37.1 µM | [9] 48.1 µM and 33.8 µM and 30.5 µM | [14] 50 µM

c1ccc2c(c1)ccc1ccccc12
inactive: [1] | [7] | [15] | [16] | [8] | [9] | [14] | [11] | [12]

CC(C)(C)c1cc(C(C)(C)C)c(O)c(C(C)(C)C)c1
inactive: [4] | [15] | [16] | [11] | [12]
active: [17] 66.3 µM | [8] 81.1 µM | [9] 92.6 µM | [14] 84.3 µM and 77.2 µM

OC1CCC(C2CCCCC2)CC1 (stereo unspecified)
inactive: [13] | [17] | [15] | [16] | [8] | [9] | [14] | [11] | [12]
active: [1] 25 µM | [17] 57.8 µM and 49.5 µM and 59.4 µM | [8] 55.7 µM and 35.6 µM and 50 µM

Oc1cc2ccccc2c2ccccc12
inactive: [2] | [5] | [7] | [17] | [16] | [14] | [11] | [12]
active: [6] 1.89 µM | [15] 28.9 µM

NC(=O)N1C(=O)C(C(=O)c2cc(Cl)cs2)c2cc(F)c(Cl)cc21 (stereo unspecified)
active: [4] 5.35 µM | [6] 25 µM | [9] 81.9 µM | [14] 13.2 µM
inactive: [7] | [17] | [15] | [16] | [8] | [14] | [11] | [12]
